Compound activity (PubChem)
The sample as a whole holds a higher share of hits than the screen did.
Pf Dd2 growth: blocks in vitro growth of P. falciparum Dd2 | P. falciparum Dd2 growth, SYBR Green, 72 h | Potency, µM (doses to about 28.9 µM), inactives show at the top dose activity, negative = inhibition, usual class: inhibitors | 4.3% of 120,000 active | AID 1347417; active = well fitted inhibition curve with a large enough effect;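 also: plate controls were DMSO vehicle for no effect and reference drug for full effect; nearly all actives have a fitted effect of over 65% in size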
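Infected erythrocytes (Dd2, 0.3% parasitemia, 2.5% hematocrit final) are added to compound in RPMI-1640/Albumax II medium, grown 72 h at 37C in low oxygen, then lysed with saponin/Triton-X containing SYBR Green and read by fluorescence.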
Starred values were filed as active, the others as inactive; [ ] = dose if it differs, or a comment. Potency is read from the fitted curve at half-maximal effect.

For O=C(NCC12CCC=C1N(CC1CC1)C(=O)CC2)c1nccc2ccccc12 (stereo not drawn) the results were Pf Dd2 growth -9.3%.
COc1ccc2cc1Nc1ccc(cc1)C[C@H](NCc1ccncc1)C(=O)N(C)[C@H](C(=O)NCc1ccc(OC(F)(F)F)cc1)C2 was read as Pf Dd2 growth -20.3%.
For COC(=O)c1ccc2nc(CO[C@H]3CN(C4CCC4)C[C@H]3F)[nH]c2c1 the results were Pf Dd2 growth -10.6%[44.1 µM].
For COc1ccccc1-c1cc(C(=O)NCc2ccc(F)cc2)c2cnn(C)c2n1 the results were Pf Dd2 growth -21.2%.
For Cc1ncc2c(c1CNC(=O)COc1ccc(F)cc1)CCNC2 the results were Pf Dd2 growth 6.1%.
Screening O=C(NC[C@H]1OC[C@@H](NC2CCCCC2)[C@@H]1O)c1cccs1 returned Pf Dd2 growth inactive.
For O=C(CC(c1cccc2c1OCO2)c1c[nH]c2ccccc12)NCc1ccccc1 (stereo not drawn) the results were Pf Dd2 growth inactive.
`NS(=O)(=O)c1ccc(CCNc2nc3c(-c4cccc(F)c4)nnn3c3ccc(Cl)cc23)cc1` gave Pf Dd2 growth 11.2µM*.
`Cc1ccc(C(=O)N2C[C@@H]3CCCN4CCC[C@@H]([C@H]34)[C@H]2CCCC(=O)Nc2ccccc2)cc1` gave Pf Dd2 growth inactive.
For CC(=O)N1CCc2sc(C(=O)NCc3cccc(Cl)c3)cc2C1 the results were Pf Dd2 growth inactive.
`COc1ccc(NC(=O)c2c(NCc3cccs3)sc3c2CCCC3)cc1` gave Pf Dd2 growth 7.94µM*.
COCCn1nnnc1C1CC2(CCOCC2)C(=O)N1Cc1cccnc1 (stereo not drawn) was read as Pf Dd2 growth -10.3%.
Screening COc1ccc(NC(=O)Cn2cccc2-c2nc(-c3ccc(F)cc3)no2)cc1 returned Pf Dd2 growth 2.51µM*.
`CC1(O)CCCN(c2ccc(-c3nc(CCCc4ccccc4)no3)cn2)C1` (stereo not drawn) gave Pf Dd2 growth -1.3%.
CCN(CCCNC(=O)c1cc2c(=O)n(C)c3ccccc3c2s1)c1ccccc1 was read as Pf Dd2 growth 12.6%[5.79 µM].
CC(C)c1noc([C@@H]2C[C@@H](O)CN2Cc2ccc(CO)o2)n1 was read as Pf Dd2 growth -16.3%[44.1 µM].
Screening COc1cccc(-c2cc(-c3cccs3)nc3c(C)noc23)c1 returned Pf Dd2 growth inactive.
Screening Cc1ccsc1CN1CCCCCCNC(=O)[C@@H]2CCC[C@@H]21 returned Pf Dd2 growth 8.91µM*.
For C[S+](=O)([O-])c1ccc(-c2nc(C(=O)NCc3ccc(F)cc3)n3ccccc23)cc1 the results were Pf Dd2 growth 11.2µM*.
O=C(c1cccs1)C1CCCN(C(=O)c2ccc(N3CCCC3=O)cc2)C1 (stereo not drawn) was read as Pf Dd2 growth -6.8%.
Screening CC1=C(c2ccc(Cl)cc2)S(=O)(=O)N=C1N1CCC(C(=O)NCCc2ccco2)CC1 returned Pf Dd2 growth 21.7%.
CCOC(=O)c1c(NC(=O)COc2ccc(Cl)cc2C)sc2c1CCCCC2 was read as Pf Dd2 growth -6.9%.
For CN1CCCN(C(=O)c2cc(F)cc(F)c2)c2ccccc21 the results were Pf Dd2 growth inactive.
CCc1ccc(NC(=O)Cn2cccc2-c2nc(-c3ccc(OC)c(F)c3)no2)cc1 was read as Pf Dd2 growth 2µM*.
Screening CC(C)S(=O)(=O)c1oc(-c2cccs2)nc1S(=O)(=O)c1ccc(F)cc1 returned Pf Dd2 growth 10µM*.
For C[C@]1(CO)[C@H]2Cc3sc(NC(=O)c4c(F)cccc4F)nc3[C@@H](CC(=O)O)[C@]2(C)CC[C@H]1O the results were Pf Dd2 growth -3.8%.
O=C(C1CCN(c2cnn(Cc3ccccc3)c(=O)c2)C1)N1CCc2ccccc2C1 (stereo not drawn) was read as Pf Dd2 growth -1.3%.
Screening O=C(Nc1ccc(F)cc1F)N[C@H]1C[C@H]2C(=O)NC[C@@H](CCC(=O)N3CCCCC3)N2C1 returned Pf Dd2 growth inactive.
`O=C(C[C@@H]1O[C@H](CNC(=O)C2CCCC2)[C@@H](O)[C@H]1O)Nc1ccccc1` gave Pf Dd2 growth 33.1%[44.1 µM].
Cc1ccccc1CCC1CCCN(C(=O)CCc2cnccn2)C1 (stereo not drawn) was read as Pf Dd2 growth inactive.
For COc1ccc(-c2noc(C(=O)O)c2[C@@H](C)NC(=O)c2cccnc2)cc1 the results were Pf Dd2 growth -23.8%[44.1 µM].
Screening Cc1cccnc1CNC(=O)[C@H]1C[C@@H](C(=O)O)N(C)[C@H]1c1cccc(Cl)c1 returned Pf Dd2 growth -11.0%.
`Cc1noc(C)c1CCNC(=O)CCc1ccc2c(c1)CN(S(C)(=O)=O)CCO2` gave Pf Dd2 growth 2.9%.
`COc1ccc(C(=O)N[C@@H]2CCC[C@@H]2C(=O)NCc2cccnc2)cc1` gave Pf Dd2 growth 11.8%.
COc1ccc(-c2cc(N3CCCC(NC(=O)c4ccc5[nH]ccc5c4)C3)n[nH]2)cc1 (stereo not drawn) was read as Pf Dd2 growth 10µM*.
`COC(=O)c1ccc(NC(=O)CSc2cn(CC(=O)N3CCCCC3)c3ccccc23)cc1` gave Pf Dd2 growth -8.6%.
For COCCNC(=O)c1coc(CN2CCN(C/C=C/c3ccccc3)CC2)n1 the results were Pf Dd2 growth -28.5%.
CCOc1ccccc1C1NC(=O)N(CC(=O)Nc2c(C)cccc2CC)C2=C1C(=O)OC2 (stereo not drawn) was read as Pf Dd2 growth inactive.
For COc1ccc(-c2nc(C)nc3c2CN(C(=O)c2ccccn2)CC3)cc1 the results were Pf Dd2 growth 2.6%.
`CCN(CC)CCNC(=O)c1cn(CC)c2ccc(S(=O)(=O)N3CCc4ccccc4C3)cc2c1=O` gave Pf Dd2 growth inactive.
Screening Cc1ccc(NC(=O)CCSc2nc(-c3ccco3)cc(C(F)(F)F)n2)cc1F returned Pf Dd2 growth 0.794µM*.
`COc1ccc(C(=O)N2CCCCCCNC(=O)CC2)cc1F` gave Pf Dd2 growth -8.4%.
`COc1ccc(NC(=O)c2nnn(CC(=O)Nc3cc(C)cc(C)c3)c2N)c(OC)c1` gave Pf Dd2 growth -9.8%.
Screening CN1C[C@H](O)C[C@H]1c1nnc2n1CCN(C(=O)CN1CCCCCC1)CC2 returned Pf Dd2 growth 18.8%.
Screening CC(C)NC(=O)c1cc2n(n1)CC(c1ccc3c(c1)OCO3)OC2 (stereo not drawn) returned Pf Dd2 growth inactive.
`COc1ccc2c(c1)c(CN1CCc3nc(N4CCN(C)CC4)[nH]c(=O)c3CC1)cn2C` gave Pf Dd2 growth -0.4%[5.79 µM].
COc1ccc(Cl)cc1NC(=O)Cn1ccn2nc(-c3ccc(F)cc3)c(CO)c2c1=O was read as Pf Dd2 growth 17.7%.
O=C(c1ccc(C(F)(F)F)cc1)N1CCC2(CN[S+](=O)([O-])c3ccccc3N2)C1 (stereo not drawn) was read as Pf Dd2 growth -9.6%.
For COCC1CN(C(=O)Cc2ccccc2F)CC12CCNCC2 (stereo not drawn) the results were Pf Dd2 growth inactive.
For CCC1(O)CCC12CCN(C(=O)CC(C)C)CC2 (stereo not drawn) the results were Pf Dd2 growth -22.0%.
For COc1cc(Cl)c(C)cc1NC(=O)c1ccc2c(Cl)c3c(nc2c1)CCC3 the results were Pf Dd2 growth 15.9%.
N#Cc1ccc(C(=O)NCc2ccc3c(c2)CCN3C(=O)c2ccc(F)cc2)cc1 was read as Pf Dd2 growth 5.01µM*.
`CCOC(=O)C1CCN(c2cc3c(cc2NC(=O)c2ccc(OC)c(OC)c2)n(C)c(=O)n3C)CC1` gave Pf Dd2 growth 8.91µM*.
